Reference: PubChem BioAssay AID651814 (National Center for Advancing Translational Sciences (NCATS), 2012)
Hit rate of the full screen: of about 2,100 compounds, about 590 (28%) were called active. Inconclusive results (about 42%) are left out. Some of the results follow. Values without a mark were called inactive. Calls follow the shape of the dose curve; as a rule, active = well fitted inhibition curve with a large enough effect; inconclusive = small, poorly fitted or top-dose-only effect; inactive = flat fitted curve, though single readings scatter.

These compounds were tested against DNA dC->dU-editing enzyme APOBEC-3F (Homo sapiens) (UniProt Q8IUX4) (assay: qHTS for inhibitors of Vif-A3F interactions: Cherry picks). Details: HeLa A3F-eYFP + Vif (tagged APOBEC3F with the HIV-1 protein that degrades it), eYFP fluorescence, 24 h.
Sequence of DNA dC->dU-editing enzyme APOBEC-3F (Homo sapiens) (Q8IUX4 whole entry, looked up): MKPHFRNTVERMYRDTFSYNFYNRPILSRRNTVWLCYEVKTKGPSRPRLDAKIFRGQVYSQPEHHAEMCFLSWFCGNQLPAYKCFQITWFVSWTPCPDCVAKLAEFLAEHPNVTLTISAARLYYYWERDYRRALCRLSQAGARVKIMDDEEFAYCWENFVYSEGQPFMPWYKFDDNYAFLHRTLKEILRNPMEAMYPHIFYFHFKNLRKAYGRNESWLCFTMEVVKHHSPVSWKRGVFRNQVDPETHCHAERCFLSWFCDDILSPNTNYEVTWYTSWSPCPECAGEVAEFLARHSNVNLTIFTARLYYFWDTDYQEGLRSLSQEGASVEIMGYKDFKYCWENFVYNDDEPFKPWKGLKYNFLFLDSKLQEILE
From the text: The recent discovery and characterization of host restriction factors, which provide a potent defense to invading retroviruses, has provided new targets for antiviral drug development. APOBEC3G (A3G) and APOBEC3F (A3F) are potent cytidine deaminases that block HIV-1 replication; HIV-1 expresses the Vif protein, which counteracts A3G and A3F by binding to them and inducing their proteasomal degradation. The Vif-A3G and Vif-A3F interactions provide two potential targets for development of small molecules which can interfere with the ability of Vif to degrade A3G or A3F. […] To identify inhibitors that can interfere with Vif mediated degradation of A3G and A3F, we have developed Hela cell lines that stably express A3G or A3F tagged with eYFP at the C-terminal end (A3G-eYFP or A3F-eYFP, respectively) and Vif. In the absence of an inhibitor, Vif induces degradation of A3G-eYFP and A3F-eYFP, and the cells are not fluorescent. In the presence of an inhibitor, it is expected that Vif will be unable to degrade A3G-eYFP and/or A3F-eYFP, resulting in an increase in yellow fluorescence. In this assay, Vif A3F was screened against the cherry picks ordered from the MLSMR. NIH Chemical Genomics Center [NCGC] NIH Molecular Libraries Probe Centers Network [MLPCN] MLPCN Grant: MH093245 Assay Submitter (PI): Vinay Pathak, National Cancer Institute
A3F-Vif cells were harvested from T225 flask and resuspended in phenol free OPTI-MEM medium with 5% FBS. Then 5 uL of 140,000 cells/mL resuspended cells was dispensed into each well of low base Aurora COC 1,536-well plates (black walled, clear bottom) using a Multidrop Combi dispenser. After overnight culture at 37 deg C with 5% CO2, a total of 23 nL of compounds at 5 selected concentrations from the NPC or positive control (2 mM stock of MG132) in DMSO was transferred to each well of the assay plate using a pintool (Kalypsys, San Diego, CA), and the plates were further incubated at 37 deg C with 5% CO2 for 24 hours. After that, the plates were measured on Acumen Explorer (TTP Lab Tech). The fluorescence was detected by 488 nm/Ex and […].
Also: nearly all actives have a fitted effect of over 70% in size.
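For max response in this document: % of control where 0% means no effect; active compounds raise eYFP fluorescence by blocking Vif-driven A3F loss.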
Potency is read from the fitted curve at half-maximal effect.

Row | SMILES | max response | Potency
1 | CCOC(=O)C1=C(C)N=c2sc(=Cc3cc(Cl)c(OCC(=O)O)c(Cl)c3)c(=O)n2C1c1cccc(OC)c1 (configuration not stated) |  | 19.8 µM (active)
2 | COc1ccc(OC)c(NC(=O)Cn2cnc3onc(-c4ccc(Cl)cc4)c3c2=O)c1 | -18% | 
3 | c1ccc(Nc2nc(-c3ccccn3)cs2)cc1 | -4.92% | 
4 | COc1ccc(C(C)(O)c2nc(-c3ccccc3OC)cs2)cc1 (configuration not stated) | -27.4% | 
5 | CCSC1=NSC2=NC(=O)/C(=C\c3coc4ccccc4c3=O)C(=N)N12 |  | 18.4 µM (active)
6 | CCSc1nnc(-c2sc3nnc(-c4ccccc4)c(-c4ccccc4)c3c2N)o1 |  | 16.4 µM (active)
7 | O=C(NN(c1ccccc1)c1ccccc1)c1ccc([N+](=O)[O-])o1 | -20.2% | 
8 | O=C(CC1CC2CCC1C2)Nc1nc(-c2ccccn2)cs1 (configuration not stated) | 0.305% | 
9 | COCCCNC(=S)N/N=C/c1cccc(OC)c1O | -1.71% | 
10 | Cc1cccc(CSc2cccc3cccnc23)c1 | 2.73% | 
11 | COc1ccc(NC(=O)c2cccc3ccccc23)cc1 | -30% | 
12 | Fc1ccc2nc3[nH]c4ccccc4c3nc2c1 |  | 0.994 µM (active)
13 | COc1ccc(OC)c(NC(=O)Cn2c(=O)n(-c3ccc(Cl)cc3)c(=O)c3c(C)c(C)sc32)c1 |  | 20.6 µM (active)
14 | O=C1c2cccc3c([N+](=O)[O-])ccc(c23)C(=O)N1c1ccccn1 | -0.304% | 
15 | N#Cc1c(C(F)(F)F)cc(-c2ccco2)nc1SCc1ccccn1 |  | 10.3 µM (active)
16 | COc1cc(/C=C2/CC/C(=C/c3ccc(O)c(OC)c3)C2=O)ccc1O | -11.3% | 
17 | COc1cc2nc(/C=C/c3ccc(N(C)C)cc3)sc2cc1SC |  | 20.6 µM (active)
18 | COc1ccc2cc(-c3nc(Cl)c4c5c(sc4n3)CC(C)CC5)c(=O)oc2c1 (configuration not stated) |  | 5.8 µM (active)
19 | CC(=O)Nc1cccc(-c2ccnc3c2CC(C)(C(=O)Nc2cccc(C(C)=O)c2)O3)c1 (configuration not stated) | -22.1% | 
20 | COc1ccc(S(=O)(=O)N2c3ccccc3OCC2CC(=O)O)cc1 (configuration not stated) | -27.6% | 
21 | O=C1S/C(=C\c2ccc(N3CCOCC3)o2)C(=O)N1c1ccccc1 |  | 3.53 µM (active)
22 | Cc1nc2ccc(NC(=O)c3cc(S(=O)(=O)N(C)c4ccccc4)ccc3Cl)cc2s1 | -11.3% | 
23 | C#CCSc1nc(-c2cccs2)ccc1C#N | -28.5% | 

Row | SMILES | max response | Potency
24 | CCCn1nnc(NC(=S)NC(=O)c2ccccc2OC)n1 | 0.308% | 
25 | S=c1[nH]nc(-c2cccnc2)n1/N=C/C(Cl)=C\c1ccccc1 | -29.6% | 
26 | COCc1ccc(O)c2ncccc12 | 1.62% | 
27 | CCCOc1ccc(N)cc1N | 4.36% | 
28 | CCOC(=O)N1CCc2c(sc3c2C(=O)NC(c2ccc(N(C)C)cc2)N3)C1 (configuration not stated) |  | 20.6 µM (active)
29 | Nc1c(C(=O)c2ccccc2)sc2nsc(SCCN3CCCC3)c12 |  | 14 µM (active)
30 | CCOc1cc(N(CC)CC)ccc1/C=C(/C#N)c1nc2ccccc2[nH]1 |  | 1.46 µM (active)
31 | Cc1nc2c3cc(F)ccc3n(Cc3ccccc3)c2s1 |  | 4.98 µM (active)
32 | COc1ccc(C(=O)c2sc3nc(C)cc(-c4cccs4)c3c2N)cc1 |  | 18.4 µM (active)
33 | COc1ccc(C(=O)c2sc3nc4c(c(C(F)(F)F)c3c2N)CN(C(C)=O)CC4)cc1OC |  | 23.1 µM (active)
34 | Cc1c(=O)n(OCc2ccc(Cl)cc2)c2ccccc2[n+]1[O-] | -8.69% | 
35 | O=C(N/N=C/C=C/c1ccco1)c1ccncc1 | -0.284% | 
36 | CN(C)c1ccc(/C=C2\C(=N)N3N=C(CC(=O)N4CCCCC4)SC3=NC2=O)cc1 |  | 16.4 µM (active)
37 | CSc1ccc(/C=N/NC(=O)c2ccccc2Cl)cc1 | -22.8% | 
38 | COc1ccc(N/C=C2\C(=O)CCc3c2oc2cc(Cl)c(O)c(Cl)c32)cc1 | -28.6% | 
39 | O=C1S/C(=C/c2ccc(N3CCOCC3)o2)C(=O)N1Cc1ccc(F)cc1 |  | 2.8 µM (active)
40 | COC(=O)[C@@]1(Cc2ccccc2)[C@@H]2C(=CC(=O)[C@H]2CC(=O)C(=O)N(C)C)CN1C(=O)c1ccccc1 | -26.2% | 
41 | C=CCN1C=CC(=C/C=C(/C#N)C(=O)OCC)C=C1 | -21.4% | 
42 | Cn1cc(/C=C/c2ccnc3ccccc23)c2ccccc21 |  | 23.1 µM (active)
43 | CC(=O)c1cccc(NC(=O)/C=C/c2ccc([N+](=O)[O-])s2)c1 |  | 5.17 µM (active)
44 | Cc1ccc(/C(C#N)=C\c2ccc(N3CCOCC3)o2)cc1 |  | 12.5 µM (active)
45 | OCCCn1c(C2CCCN2c2nc(-c3ccc(Cl)cc3)cs2)nc2cc(Cl)c(Cl)cc21 (configuration not stated) | -3.45% | 
46 | Cc1ccc(C2=NN(C(=O)c3cccs3)C(c3ccccc3O)C2)cc1 (configuration not stated) | -0.929% | 

Row | SMILES | max response | Potency
47 | Oc1ccc(C2=NNC(=NCc3ccc4c(c3)OCO4)SC2)c(O)c1 | -25% | 
48 | O=C(CSc1n[nH]c(-c2ccccn2)n1)Nc1ccc(Cl)cc1 | 0.972% | 
49 | COc1ccccc1-c1cc(C(=O)NN)[nH]n1 | 7.62% | 
50 | CCOC(=O)Cn1c(=O)c(-c2cc(Br)ccc2N)nc2ccccc21 |  | 8.2 µM (active)
51 | Cc1sc2ncnc(N=Nc3c(O)[nH]c4ccccc34)c2c1C |  | 13 µM (active)
52 | CCCCN(CCCC)c1ccc(/C=C/c2ccnc3ccccc23)cc1 |  | 20.6 µM (active)
53 | CC[n+]1c(/C=C/N(C)c2ccccc2)oc2ccc(F)cc21 |  | 11.2 µM (active)
54 | CC(CC(=O)Nc1ccc2c(c1)c(=O)n(C)n2-c1ccccc1)c1ccccc1 (configuration not stated) |  | 4.98 µM (active)
55 | C=CCN1C(=O)/C(=C2/Sc3ccc(OC)cc3N2CC)SC1=S |  | 9.2 µM (active)
56 | O=[N+]([O-])c1cc(Cl)c2cccnc2c1O | 3.56% | 
57 | CCOC(=O)c1cc2n(c1/N=C/N(C)C)-c1ccccc1C2=O |  | 18.4 µM (active)
58 | Cn1ccnc1Sc1nc2ccccc2nc1NS(=O)(=O)c1ccccc1 | -9.48% | 
59 | N#C/C(N=Nc1ccccc1O)=N\Nc1ccccc1O |  | 14.6 µM (active)
60 | CC(C)(C)c1ccc(C(=O)C[n+]2cccc3cc(Cl)ccc32)cc1 |  | 20.6 µM (active)
61 | CC(=O)c1ccc2cccc3c2c1N=CN3C |  | 15.8 µM (active)
62 | Cc1cc(C)c(C(=O)N(CCN(C)C)CC2CCCN(Cc3ccccc3F)C2)o1 (configuration not stated) | 2.52% | 
63 | CC(=O)c1cc2c(cc1NS(=O)(=O)c1ccc(C)cc1)OCCO2 | -26.6% | 
64 | CN(C)c1ccc(/C=C(/C#N)C(=O)NCc2ccccc2)o1 |  | 14.6 µM (active)
65 | Cc1ccc(NC(=O)c2ccc(NCc3ccco3)c([N+](=O)[O-])c2)cc1Cl |  | 16.4 µM (active)
66 | CC(=O)c1sc2nc(-c3cccs3)cc(C(F)(F)F)c2c1N |  | 7.31 µM (active)
67 | CCN(CC)c1ccc2c(c1)oc(=O)c1c(Cl)cc(=O)oc12 |  | 20.6 µM (active)
68 | Fc1ccc(CNc2nc3ccccc3n3nnnc23)cc1 |  | 23.1 µM (active)
69 | Cn1nnnc1SCCNCc1cc(Br)ccc1OCc1ccccc1Cl | -14.7% | 

Row | SMILES | max response | Potency
70 | COC(=O)c1cc(Nc2nc3ccccc3nc2NS(=O)(=O)c2ccc(C)cc2)ccc1Cl | -5.41% | 
71 | CC(C)Cn1c(N)c(C(=O)COC(=O)c2ccc([N+](=O)[O-])o2)c(=O)n(C)c1=O | 3.32% | 
72 | O=C(O)CSc1cc(NS(=O)(=O)c2cccc([N+](=O)[O-])c2)c2ccccc2c1O | -12.8% | 
73 | Cc1cc(N/N=C/c2ccc([N+](=O)[O-])o2)nc2ccccc12 |  | 16.4 µM (active)
74 | C=CCN1C=CC(=CC=C(C#N)C#N)C=C1 |  | 11.2 µM (active)
75 | Cc1ccc2c(Cl)c(C)c(N3CCCC3)nc2n1 | 1.73% | 
76 | CN1/C(=C\C=C(/C#N)C(=O)Nc2ccccc2F)C(C)(C)c2ccccc21 |  | 20.6 µM (active)
77 | C=C1C(=O)O[C@@H]2[C@H]1[C@@H](OC(=O)/C(C)=C/C)C/C(C)=C\C(=O)/C=C(\C)[C@@H]2O | -29.6% | 
78 | Cc1cc(C)nc(NC(=S)Nc2cccc(Cl)c2Cl)c1 | -10.1% | 
79 | COc1ccccc1N=C1NC(=O)/C(=C/c2ccc(N(C)C)cc2)S1 |  | 4.11 µM (active)
80 | Cc1ccc(NC2=C(Cl)C(=O)N(C3CCCCC3)C2=O)cc1 | -3.54% | 
81 | N#C/C(=C/c1cccs1)c1ccccn1 |  | 17.7 µM (active)
82 | CCOc1cc([N+](=O)[O-])cc2c1C(=O)Nc1ccccc1O2 | -12% | 
83 | Oc1sc(C=Nc2ccccc2)c2ccccc12 |  | 20.6 µM (active)
84 | Cc1ccc(-n2nc3c(SCCN4CCOCC4)nnc(C)c3c2C)cc1 | -16.8% | 
85 | N#C/C(=C/c1ccc(-c2ccc([N+](=O)[O-])cc2)o1)C(=O)Nc1nc(-c2cccs2)cs1 | -8.39% | 
86 | COc1cnc(-c2ccccn2)nc1Oc1ccc(F)cc1F | 2.31% | 
87 | Cc1sc2nc(CSCC(=O)Nc3ccccc3C#N)[nH]c(=O)c2c1C | -12.7% | 
88 | CCCN1CCc2c(sc(NC(=O)c3ccc(S(=O)(=O)N(C)c4ccccc4)cc3)c2C(=O)NC)C1 |  | 23.1 µM (active)
89 | O=C(N/N=C/c1c(O)n(-c2ccc(Cl)cn2)c(=O)c2ccccc12)c1ccncc1 | -9.07% | 
90 | N#Cc1ccccc1NC(=O)CSc1nc(-c2ccccc2)cc(C(F)(F)F)c1C#N | -28.7% | 
91 | COc1ccc(-c2cc(NC(C)=O)c3ncc(-c4cc(OC)c(OC)c(OC)c4)n3c2)cn1 |  | 4.98 µM (active)
92 | Cc1cc(C)c(NC(=O)Cn2c(=O)n(Cc3ccc(C(=O)NCc4ccco4)cc3)c(=O)c3sccc32)c(C)c1 |  | 14.6 µM (active)
